Shown are actives, neighbours in structure and some others; about 21% of the full set was active somewhere.
Shiga toxin inh – A qHTS for Small Molecule Inhibitors of Shiga Toxin; Vero cells, Shiga toxin protein synthesis inhibition reporter; actives 9.2% (n = 290,000); inhibition, % at 38.7 µM; in the data active means inhibition mostly above about 28%, no sharp cut-off; inactive means mostly below about 43%
AMA1-RON2 inh – qHTS for Inhibitors of AMA1-RON; Towards Development of Antimalarial Drug Lead: Primary Screen | Plasmodium falciparum AMA1 (3D7) - RON2 peptide interaction | AlphaScreen AMA1-biotinylated RON2 peptide binding | Potency, µM (doses to about 58.2 µM), actives largely listed as inhibitors | actives 0.2% (n = 360,000); further: nearly all actives have a fitted effect of over 45% in size
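AMA1 (3D7) with his tag at 25 nM final met compounds first, then biotinylated RON2 peptide at 25 nM; detection used donor plus acceptor beads, 10 µg/mL apiece, read by AlphaScreen after 30 min at room temperature.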
Pf growth 96h – Primary qHTS for delayed death inhibitors of the malarial parasite plastid, 96 hour incubation; P. falciparum luciferase reporter growth, 96 h; Potency, µM (series often up to 28.7 µM), usual class: inhibitors; actives 6.9% (n = 320,000); AID 504834, 2011
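Two-generation exposure (96 h) targets delayed-death phenotype. Reporter parasites carrying integrated firefly luciferase, in red cells at 2% hematocrit and 0.05% parasitemia final, kept at 37 C, 5% CO2; luminescence loss indicates inhibition.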
Pf growth 48h – Primary qHTS for delayed death inhibitors of the malarial parasite plastid, 48 hour incubation; actives 5.9% (n = 310,000); Potency, µM (top dose mostly 28.7 µM), hits mostly inhibitors; AID 504832, 2011; P. falciparum luciferase growth in erythrocytes, 48 h
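Here the parasites carry a stable luciferase gene and grow inside erythrocytes in Albumax-based RPMI medium with compound for one erythrocytic cycle. Activity is scored as loss of luminescent signal.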
Cycloheximide cs – Cycloheximide Counterscreen for Small Molecule Inhibitors of Shiga Toxin | cell reporter, cycloheximide protein synthesis inhibition counterscreen | max response, % | actives 12% (n = 300,000) | AID 2314, 2010; in the data active means max response mostly above about 13%, no sharp cut-off; inactive means mostly below about 14%; further: read at 38.3 µM for the half of the compounds with a filed dose
HCV inhibitor – qHTS Assay for Inhibitors of Hepatitis C Virus (HCV) | Huh7.5.1 HCVcc-Cre infection, luciferase reporter, 44 h | Potency, µM (titrated, usually from 41.8 µM), hits mostly inhibitors | actives 3.4% (n = 340,000) | AID 651820, 2012
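After 44 h co-culture of compound, cells and HCVcc-Cre (~0.5 moi), substrate is added for 15 min at room temperature and luciferase measured over 15 sec. Cells were seeded at 1,000/well and pre-cultured 4 h.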
Each line names hits and unclear results; the compound was inactive in the other large screens. Unless noted, the call rests on the fitted dose curve; in most records, active means well fitted curve in the direction sought with a large enough effect; inconclusive means small, poorly fitted or top-dose-only effect, or another doubt; inactive means no such curve, though single readings can be large; an effect the other way counts as inactive or inconclusive.

CC1CCN(c2c(NCc3ccc(C(=O)N(C)C4CCCCC4)cc3)c(=O)c2=O)CC1	Pf growth 48h 8.3µM
Cc1ccc(C(=O)O)cc1NC(=O)C1CCCN1S(=O)(=O)c1cccc2nsnc12 (configuration not stated)	Pf growth 96h 16.5µM (no result: Pf growth 48h)
N#Cc1ccc2c(c1)C[C@]1(c3ccsc3)Oc3c(c(=O)oc4ccc(F)cc34)C2O1	Pf growth 48h 1.5µM (no result: AMA1-RON2 inh, HCV inhibitor)
O=C(Nc1ccc(N2CCOCC2)cc1N1CCOCC1)c1cccc([N+](=O)[O-])c1	HCV inhibitor inconclusive
Cc1cccc([C@@H]2[C@@H]3C(=O)N(Cc4ccccc4)C(=O)[C@@H]3[C@]3(Cc4ccc(Cl)cc4)C(=O)N(c4ccc(Br)cc4)C(=O)N23)c1	Pf growth 96h 8.3µM, Pf growth 48h inconclusive
Cc1ccc(NC(=O)CSc2nnnn2-c2cccnc2)c(C)c1	none
COC(=O)CN1C(=O)c2cccc3cccc1c23	Pf growth 96h inconclusive
Cc1cc(=O)[nH]c(SCC(=O)N(CCC#N)c2ccccc2)c1C#N	none
COc1cccc(Cl)c1NC(=O)N1CCc2c([nH]c3ccccc23)C1C(F)(F)F (configuration not stated)	Pf growth 96h inconclusive, Pf growth 48h inconclusive, HCV inhibitor inconclusive
CCOc1ccc(-c2ncncc2-c2ccc(OC)c(OC)c2)c(O)c1	Pf growth 96h inconclusive, Pf growth 48h inconclusive
CCN(CC)S(=O)(=O)c1ccc2[nH]cc(C(=O)NCCCN3CCCCC3)c(=O)c2c1	Pf growth 96h inconclusive, Pf growth 48h inconclusive
O=C(Nc1ccc(Nc2ccccc2)cc1)c1ccc(Cl)c([N+](=O)[O-])c1	AMA1-RON2 inh inconclusive, Pf growth 96h inconclusive
Cc1ccc(/C=N/Nc2ccc(C(=O)O)cc2)s1	none
CC1=CN2C(=N)/C(=C/c3ccc(C)o3)C(=O)N=C2S1	Shiga toxin inh 53.3, Cycloheximide cs 24.1
O=C(CSc1nnc(-c2ccncc2)o1)c1cccc([N+](=O)[O-])c1	none
COc1cc(C(=O)N2CCCC(c3nc(-c4cccs4)no3)C2)cc(OC)c1OC (configuration not stated)	none
CCCCCCC1/C(=N\NC(=O)c2ccccc2)CCC1C(=O)OC (configuration not stated)	Shiga toxin inh 80.1, Cycloheximide cs 35.0 (no result: Pf growth 48h)
COc1ccc(C2C(C#N)=C(C)NC(C)=C2C(=O)OC(C)C)c(OC)c1 (configuration not stated)	Pf growth 96h 4.7µM, Pf growth 48h 7.4µM
Cc1ccc(N=Cc2c(O)n(-c3ccc4c(c3)OCO4)c(=O)c3ccccc23)cc1	Pf growth 96h 8.3µM, HCV inhibitor inconclusive (no result: Pf growth 48h)
Cc1cc(C)c(C#N)c(OCC(=O)c2ccc(Br)cc2)n1	Pf growth 96h 4.7µM, Pf growth 48h inconclusive, HCV inhibitor inconclusive
COc1ccc(NS(=O)(=O)c2c(C)cc(C)cc2C)cn1	none
COc1ccccc1N1CCN(C2=Nc3cccc4cccc2c34)CC1	AMA1-RON2 inh inconclusive, Cycloheximide cs 34, HCV inhibitor 13µM
Cc1cccn2c(=O)c3cc(C(=O)NCCN4CCOCC4)c(=N)n(CCc4ccccc4)c3nc12	Pf growth 48h 0.47µM, HCV inhibitor inconclusive
CCC(=O)Nc1ccc2nc(C3CC3)n(Cc3ccc(C(C)(C)C)cc3)c(=O)c2c1	Shiga toxin inh 90, Cycloheximide cs 57, HCV inhibitor inconclusive
COc1cc(OC)cc(C(=O)N/N=C/c2ccc(OC)c(COc3ccc(F)cc3)c2)c1	HCV inhibitor inconclusive
CCC(CC)C(=O)N1CC(=O)Nc2ccc(F)cc2C1c1ccc(F)cc1 (configuration not stated)	none
N#C/C(=N\Nc1ccc(F)cc1)C(=N)N1CCCCCC1	Shiga toxin inh 58, Cycloheximide cs 27
